Only some compounds are listed: those with a hit (about 1.6% of all), similar ones and a draw of the others.
KCNQ2 enhance: potentiators of rat KCNQ2 potassium channel | O88943 | CHO-K1 KCNQ2, FluxOR thallium flux fluorescence; stronger effect = higher value | B-score at 10 µM | hit rate 0.54% among 310,000 | AID 2239;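 active = fluorescence ratio B-score at least 3 SD of library B-scores, with initial fluorescence B-score within 3 of them, cut at about 5.3 in these data; same plate scores as AID 2156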;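 note: B-score of peak minus minimum over baseline fluorescence ratio after K+ and Tl+ stimulus; positive B-score means potentiation of KCNQ2 with more thallium influx and brighter signal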
Target sequence (O88943 whole entry, looked up): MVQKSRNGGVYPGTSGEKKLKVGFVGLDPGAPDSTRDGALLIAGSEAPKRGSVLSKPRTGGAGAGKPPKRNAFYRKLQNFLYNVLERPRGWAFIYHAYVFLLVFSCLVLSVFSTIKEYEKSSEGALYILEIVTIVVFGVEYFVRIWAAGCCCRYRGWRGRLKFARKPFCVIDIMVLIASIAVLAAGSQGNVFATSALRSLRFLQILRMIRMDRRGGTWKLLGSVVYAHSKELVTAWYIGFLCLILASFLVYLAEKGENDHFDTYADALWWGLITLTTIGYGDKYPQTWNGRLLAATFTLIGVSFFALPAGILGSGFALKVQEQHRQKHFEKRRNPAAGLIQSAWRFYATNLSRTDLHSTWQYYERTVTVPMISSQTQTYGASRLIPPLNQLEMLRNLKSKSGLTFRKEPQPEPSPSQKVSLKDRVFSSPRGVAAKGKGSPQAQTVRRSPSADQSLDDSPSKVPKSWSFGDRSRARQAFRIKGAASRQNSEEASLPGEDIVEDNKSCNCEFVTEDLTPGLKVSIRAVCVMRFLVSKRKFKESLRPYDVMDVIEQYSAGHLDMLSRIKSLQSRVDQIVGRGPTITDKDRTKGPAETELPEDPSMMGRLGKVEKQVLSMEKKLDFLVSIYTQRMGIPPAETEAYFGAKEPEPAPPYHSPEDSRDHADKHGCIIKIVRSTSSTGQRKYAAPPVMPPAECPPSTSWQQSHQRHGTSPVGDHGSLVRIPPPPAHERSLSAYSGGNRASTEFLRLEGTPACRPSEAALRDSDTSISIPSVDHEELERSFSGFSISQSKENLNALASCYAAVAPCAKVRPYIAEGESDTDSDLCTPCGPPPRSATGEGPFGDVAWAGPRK
KCNQ2 block: inhibitors of rat KCNQ2 potassium channel. hit rate 1.1% among 310,000. O88943. CHO-K1 KCNQ2, FluxOR thallium flux, 20 min; stronger effect = lower value. B-score at 10 µM;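 active = fluorescence ratio B-score at most minus 3 library SDs, with starting brightness B-score within 2 library SDs, cut at about -5.5 in these data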
Large screens that a line does not name were inactive.

O=C(Cc1ccccc1F)Nc1ccc2c(c1)CCC2	none
CCOc1ccc(C(=O)NC(C(=O)NCc2ccccc2OC)C(C)C)cc1 (configuration not stated)	none (no result: KCNQ2 enhance)
Cc1cc(Cl)ccc1OCCCC(=O)N/N=C/c1cccc([N+](=O)[O-])c1	none
O=C1C(=O)N(Cc2ccco2)C(c2cccs2)/C1=C(\O)c1cccc([N+](=O)[O-])c1 (configuration not stated)	none
O=C1NC(=S)S/C1=C\c1coc2ccccc2c1=O	none
COc1cccc(C=Nc2cccc3c(=O)[nH][nH]c(=O)c23)c1O	none (no result: KCNQ2 enhance)
CCC(C)(C)NC(=O)c1cc([N+](=O)[O-])ccc1N1CCOCC1	none
Nc1c(-c2ccccc2)c(CSc2nc3ccccc3[nH]2)nn1-c1cccc(Cl)c1	KCNQ2 block -5.6
Clc1ccc(-c2nnc(-c3ccc(Br)cc3)c(N3CCSCC3)n2)cc1	KCNQ2 block -7
COc1ccccc1C(=O)Nc1ccccc1C(=O)NC1CCCCC1	none
CCN(CC(=O)Nc1ccc(NC(C)=O)cc1)C(=O)CC1OC(=O)c2ccccc21 (configuration not stated)	none (no result: KCNQ2 enhance)
CN(C)CCCNS(=O)(=O)c1ccc(N2CCC(c3ccc(Cl)cc3)=N2)cc1	KCNQ2 block -5.9
CCOC(=O)N1CCC(NC(=O)c2ccc(CS(=O)c3cccc(Cl)c3)o2)CC1 (configuration not stated)	none
CCc1nc2ccccc2c(C(=O)OCCN2C(=O)c3ccccc3C2=O)c1C	KCNQ2 block -9.55
CCOC(=O)/C(C#N)=C/c1cc2ccccc2nc1N1CCCCC1	KCNQ2 block -6.5
Clc1ccc2nc(N3CCNCC3)nc(-c3ccccc3)c2c1	KCNQ2 block -5.9
Cc1cccc(NC(=O)C(Cc2ccccc2)n2cccc2)c1 (configuration not stated)	KCNQ2 block -5.7
COCC(C)NS(=O)(=O)c1ccc(C(=O)NC(Cc2ccccc2)c2ccccc2)cc1 (configuration not stated)	KCNQ2 block -7.8
Cn1c(-c2ccccc2)cnc1NCc1ccc(-c2ccccc2)cc1	none (no result: KCNQ2 enhance)
O=C(NCc1ccc(Cl)cc1)c1ccc2ccccc2n1	none (no result: KCNQ2 enhance)
CCOC(=O)C1=C(C)NC(C)=C(C(=O)OCC)C1/C=C/c1ccccc1OC	none
CN(Cc1ccccc1)S(=O)(=O)c1ccc(Cl)nc1	none (no result: KCNQ2 enhance)
CCOC(=O)CCSc1nc(C(C)(C)C)cc(C(F)(F)F)c1C#N	none (no result: KCNQ2 enhance)
COc1ccccc1N1CCN(C(=O)COc2ccc(Cl)cc2Br)CC1	none (no result: KCNQ2 enhance)
COc1ccc(OCCCC(=O)OC(C)C(=O)Nc2ccc(S(N)(=O)=O)cc2)cc1 (configuration not stated)	none
CCOC(=O)c1c(-c2ccccc2)oc2ccc(OCC(O)CNCCN(C)C)cc12 (configuration not stated)	KCNQ2 block -6.7
Cc1cc(N)n(-c2ccc(S(N)(=O)=O)cc2[N+](=O)[O-])n1	none
O=[N+]([O-])c1ccc2nc(SCc3ccccc3Cl)sc2c1	KCNQ2 block -9.9
c1ccc(CN2CCC(=NNc3nc4ccccc4[nH]3)CC2)cc1	none
CCN(CC)c1cccc(OC(=O)c2cccnc2Cl)c1	none
O=S(=O)(c1ccccc1Cl)N1CCCC1c1nc(-c2cccc(Cl)c2)no1 (configuration not stated)	KCNQ2 block -6.3
COc1cccc(CNc2ccc(S(N)(=O)=O)cc2)c1OCc1ccccc1F	KCNQ2 enhance 9.3
CCN(CC)CCSc1nnc2c3ccccc3n(CCc3ccccc3)c2n1	none (no result: KCNQ2 enhance)
O=C(Cc1ccccc1)Nc1ccccc1N1CCOCC1	none (no result: KCNQ2 enhance)
COc1ccc(-c2nnc(SC(C)C(=O)NCc3ccc4c(c3)OCO4)n2Cc2ccco2)cc1 (configuration not stated)	KCNQ2 block -8.25
COc1cccc(N2CC(C(=O)Nc3nnc(SCC(=O)NCc4ccco4)s3)CC2=O)c1 (configuration not stated)	none
COc1ccc(N(C(=O)c2snc(C(N)=O)c2N)C(C(=O)NC2CCCC2)c2cccs2)c(OC)c1 (configuration not stated)	KCNQ2 block -8.03
CC1Oc2cc3oc4c(O)c5c(cc4c(=O)c3c(O)c2C1(C)C)C=CC(C)(C)O5 (configuration not stated)	none (no result: KCNQ2 enhance)
O=C(O)C1CC=C(Cl)CC1C(=O)NC1CCCCC1 (configuration not stated)	none
Cc1ccccc1NC(C)C(=O)N/N=C/c1ccccc1OCc1cccc(Br)c1 (configuration not stated)	KCNQ2 block -8.28
CCn1c(CC(=O)Nc2ccccc2F)nnc1SCC(=O)NC1CCCC1	none
C=CCNc1oc(/C=C/c2ccccc2)nc1C#N	none (no result: KCNQ2 enhance)
CC(NC(=O)/C=C/c1ccccc1[N+](=O)[O-])C1CC2CCC1C2 (configuration not stated)	KCNQ2 block -6.23
Cc1c(N2C(=O)/C(=C/c3ccccc3)SC2=S)c(=O)n(-c2ccccc2)n1C	none
Cc1cc(C)n(CCOC(=O)c2sc3ccccc3c2Cl)n1	KCNQ2 block -10.1
Cc1ccc(N(CC(=O)Nc2ccccc2-c2ccccc2)S(=O)(=O)c2ccccc2)cc1	KCNQ2 block -6.2
CCOC(=O)c1c(NC(=O)C(Sc2ccccc2)c2ccccc2)sc(C(=O)N(C)C)c1C (configuration not stated)	KCNQ2 block -5.85
COC(=O)c1cn(NC(=O)c2cccc(OC)c2)c(=O)c2ccccc12	none (no result: KCNQ2 enhance)
Nc1nc(-c2ccc3ccccc3c2)c(C2(O)C(=O)Nc3c(Br)cc(F)cc32)s1 (configuration not stated)	none (no result: KCNQ2 enhance)
Clc1ncnc2scc(-c3ccccc3)c12	none
C[C@H](NC(=O)Nc1cccc(Br)c1)C(=O)O	none (no result: KCNQ2 enhance)
Cc1ccc(-c2nnc(NC3CCCC3)s2)cc1	none
Cc1ccc(C)c(NS(=O)(=O)c2ccc(-c3cnc(C4CC4)o3)cc2)c1	KCNQ2 block -6.8
O=C(NC(Nc1nc2ccc([N+](=O)[O-])cc2s1)(C(F)(F)F)C(F)(F)F)c1ccccc1Cl	KCNQ2 block -10
CC(=O)Nc1sc2c(c1C#N)CCC(C)C2 (configuration not stated)	none
C=CCn1c(COc2ccccc2)nnc1SCC(=O)N/N=C/c1cc(Cl)ccc1O	KCNQ2 block -6.37
O=C(NC(Nc1nc2ccc([N+](=O)[O-])cc2s1)(C(F)(F)F)C(F)(F)F)c1cccnc1	none
COCCNC(=O)C(OC(=O)c1ccco1)c1ccccc1F (configuration not stated)	none (no result: KCNQ2 enhance)
CCOc1ccc(NC(=O)CSc2nnc(CNC(=O)c3cccs3)o2)cc1	none
CCc1ccc2[nH]c(=O)c(C(c3nnnn3Cc3ccc(OC)cc3)N3CCOCC3)cc2c1 (configuration not stated)	none (no result: KCNQ2 enhance)
c1csc(-c2noc(COc3ccc4c(c3)CCCC4)n2)c1	KCNQ2 block -6.04
CC1CCCCC1NC(=S)NC(=O)c1sc2ccccc2c1Cl (configuration not stated)	none
O=C(CSc1ncnc2c1cnn2-c1ccccc1)NCC1CCCO1 (configuration not stated)	none
O=C(CN(C1CCCCC1)C1CCCCC1)N1CCc2ccccc2C1	KCNQ2 block -8
CCc1ccc(NC(=O)CC2C(=O)N(c3ccc(C)cc3)C(=O)N2C2CC2)cc1 (configuration not stated)	none (no result: KCNQ2 enhance)
CSCCC(NC(=O)c1ccccc1Cl)C(=O)NC1CCN(Cc2ccccc2)CC1 (configuration not stated)	none (no result: KCNQ2 enhance)
